# Screens (PubChem BioAssay)
# KB-3-1 cytotox = kills parental KB-3-1 adenocarcinoma cells; KB-3-1 viability, CellTiter-Glo ATP luminescence, 72 h; Potency, µM (highest dose often 46.1 µM), usual class: cytotoxic; hit rate 1.4% among 400,000; note: nearly all actives have a fitted effect of over 60% in size
#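 Luminescent ATP read-out (CellTiter-Glo) measures survival of drug-naive KB-3-1 cells after 72 h compound exposure at 37 °C. Titration series was screened from lowest to highest concentration, with DMSO vehicle plates as background controls.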
# HT1080-NT tox = kills 2HG-producing HT-1080-NT fibrosarcoma cells. AID 686970. Potency, µM (highest dose often 46.1 µM), without a hit: at the highest dose activity, negative = less viability, actives largely listed as cytotoxic. hit rate 1.6% among 360,000. HT-1080-NT fibrosarcoma viability, CellTiter-Glo ATP luminescence, 48 h;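 note: NT is the 2HG producing partner of a matched IDH1 knockdown line; 0% = DMSO-treated cells and -100% = media-only wells without cells; nearly all actives have a fitted effect of over 55% in size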
#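 Compounds were tested in concentration-response format on HT-1080-NT cells for 48 hours at 37 degrees C. Cell viability came from CellTiter-Glo luminescence; curves were classified by r2, response magnitude and activity.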
# TDP1 cell CPT = DT40-hTDP1 cell growth loss with CPT | hit rate 12% among 420,000 | chicken DT40 Tdp1-/-;hTDP1 cells + 20 nM CPT, ATP luminescence, 48 h | Potency, µM (highest dose often 46.2 µM), without a hit: at the highest dose activity change, negative = growth inhibition, actives largely listed as inhibitors; note: nearly all actives have a fitted effect of over 55% in size
#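 Chicken DT40 Tdp1-/- cells stably complemented with human TDP1 were seeded at 400 cells/well in medium containing 20 nM camptothecin, exposed to pin-transferred compounds, and grown at 37 °C for at least 48 hr. Viability was read as ATP luminescence.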
# KB-V1 cytotox = kills drug-selected multidrug resistant KB-V1 cells; hit rate 3.4% among 400,000; KB-V1 MDR cells viability, CellTiter-Glo, 72 h; Potency, µM (series often up to 46.1 µM), hits mostly cytotoxic; note: nearly all actives have a fitted effect of over 60% in size
#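 Luminescent ATP read-out (CellTiter-Glo, 10 min) measures survival of drug-selected KB-V1 MDR cells after 72 h, 37 degrees C compound exposure. Medium: phenol-red-free DMEM, 10% FBS. Values from fitted concentration-response curves.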
# DT40 TDP1 no CPT = qHTS for Inhibitors of human tyrosyl-DNA phosphodiesterase 1 (TDP1): qHTS in cells in absence of CPT. DT40 Tdp1-/- hTDP1 cells, no CPT, ATP luminescence, 48 h. Potency, µM (series often up to 46.2 µM), inactives show at the highest dose activity change, negative = growth inhibition, usual class: inhibitors. hit rate 15% among 420,000; note: nearly all actives have a fitted effect of over 55% in size
#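 No-CPT arm: Tdp1-/-;hTDP1 DT40 cells (400/well) plus compounds, incubated ≥48 hr at 37 °C. Readout CellTiter-Glo luminescence.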
# HT1080 IDH1KD tx = kills HT-1080 cells with IDH1 knockdown | hit rate 2% among 360,000 | Potency, µM (highest dose often 46.1 µM), inactives show top-dose activity, negative = toxicity, usual class: cytotoxic | HT-1080 IDH1 knockdown viability, ATP luminescence, 48 h;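 note: 0% = DMSO wells and -100% = cell-free medium wells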
#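 Knockdown cells (IDH1KD HT-1080) received compounds 2 h after plating at 750 cells/well and were kept 48 h at 37 °C in 5% FBS RPMI. A CellTiter-Glo luminescence read gave % activity for curve fitting.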
# The depositor's hits bear a star; i = inactive; ? = inconclusive; . = not tested or not shown; ! = repeats disagree; [ ] = another dose, or the depositor's remark. This is a sample that favours compounds with a hit; in the whole collection about 19% have one here. Calls come from the whole dose curve; as a rule, active = well fitted curve in the direction sought with a large enough effect; inconclusive = small, poorly fitted or top-dose-only effect, or another doubt; inactive = no such curve, though single readings can be large; an effect the other way counts as inactive or inconclusive. Unless noted, % is set by controls: 0 for no effect and ±100 for the full control effect; potency is the fitted concentration of half-maximal effect.
SMILES,KB-3-1 cytotox,HT1080-NT tox,TDP1 cell CPT,KB-V1 cytotox,DT40 TDP1 no CPT,HT1080 IDH1KD tx
CCCCN1CC(COCc2ccccc2)Oc2cccc(OCc3ccc(OC)cc3)c2S1(=O)=O (stereo not given),i,4.7%,5.8µM*,i,4.11µM*,8.3%
COc1ccc2cc(C(=O)C3CCCN(C(=O)c4cnccn4)C3)ccc2c1 (stereo not given),i,-9.6%,?,i,?,-1.1%
O=c1oc(-c2ccccc2NS(=O)(=O)c2ccc3ccccc3c2)nc2ccccc12,i,-4.3%,-25.2%,i,-19.9%,6.0%
Cc1ccc(CN2CCC(c3nc4ccc(Cl)cc4[nH]3)CC2)cc1,i,?,16.4µM*,?,16.4µM*,-19.2%[9.24 µM]
Fc1ccc(NC(=S)NCc2ccc3c(c2)OCO3)cc1,i,1.2%,?,i,?,4.5%
O=C(Nc1ccccc1N1CCOCC1)c1ccc2ccccc2n1,i,-18.9%,?,?,16.4µM*,-9.0%
COC(=O)c1c(C)[nH]c(C(=O)OC(C)C(=O)NC2CCCCC2C)c1C (stereo not given),i,-13.4%,11.6µM*,i,?,-13.0%
OCc1cn(-c2ccccc2)nc1-c1cc2ccccc2o1,?,21.0%,?,i,-3.0%,15.8%
CN(CCc1ccccc1)C(=O)c1ccc(NC(=O)Cc2cccc(NC(=O)C3CCN(C(=O)c4ccccc4)CC3)c2)cc1,i,-14.6%,?,i,?,-15.4%
CCCCCCCCCCCCCCCCCC(=O)OC[C@@H](O)[C@H]1OC[C@H](O)[C@H]1O,.,.,-17.0%,.,-17.7%,.
O=C(/C=C/c1ccccc1)c1ccc2ccccc2c1,i,23.1µM*,?,i,16.4µM*,?
CC(C)N(C(=O)CSc1nnnn1C1CCCC1)C(C)C,i,4.8%,-2.0%,13µM*,-25.8%,3.3%
CCn1cc(CNCc2cn[nH]c2-c2cc3ccccc3o2)cn1,i,-6.6%,18.4µM*,i,23.1µM*,-13.7%
CCOc1ccccc1/C=C/C(=O)c1ccc(Cl)cc1,i,-1.3%,?,i,16.4µM*,0.7%
O=C(NNC(=O)c1ccccc1O)c1ccco1,i,?,25.5%,i,-10.3%,21.4%
O/N=C/Cc1[nH]c2ccccc2c1-c1ccccc1,i,-3.6%,-7.6%,?,6.4%,-15.9%
O=C(NC1CCCCC1)N1CCN(CCc2ccccc2)CC1,i,4.6%,-1.0%,18.4µM*,-12.1%,3.6%
Cc1cccc(NC(=O)N2CCC(N3CCN(Cc4ccccc4)C(=O)C3=O)CC2)c1C,i,.,-21.3%,?,12.4%,.
CC(=O)Nc1sc(N/N=C\c2ccccc2)nc1-c1cccs1,i,0.2%,-26.9%,i,?,0.8%
COc1cccc(CNC(=O)c2cc3oc4ccccc4c3n2C)c1OC,?,?,-13.8%,6.51µM*,-24.6%,?
COC(=O)C1=CN(c2ccc(OC)cc2OC)C(N)=C(C#N)C1c1ccc(OC)cc1 (stereo not given),i,?,?,?,20.6µM*,?
CC1(Cc2ccccc2OC(F)(F)F)C(=O)Nc2ccc(S(=O)(=O)NC3CCCCC3)cc21 (stereo not given),i,?,?,i,?,?
Cc1ccc2c(c1)-c1nc(-c3ccc(Cl)cc3)cc(-c3coc4ccccc4c3=O)c1CO2,i,.,-16.7%,i,-4.6%,.
COCc1cc(C)nc(SCC(=O)Nc2cccc(C)c2C)c1C#N,i,8.3%,-21.0%,i,-5.2%,7.1%
CN1CCN(c2ncc3nc(-c4ccccc4)c(=O)n(CCc4ccccc4)c3n2)CC1,.,.,?,.,-12.9%,.
SMILES,KB-3-1 cytotox,HT1080-NT tox,TDP1 cell CPT,KB-V1 cytotox,DT40 TDP1 no CPT,HT1080 IDH1KD tx
O=c1c(-c2ccc(Cl)cc2)nc2cnc(N3CCOCC3)nc2n1Cc1ccc(F)cc1,.,.,2.4%,.,23.5%,.
c1ccc2cc(CSCc3nc4ccccc4[nH]3)ccc2c1,i,-13.3%,-27.7%,?,?,-21.4%
Cc1ccc(C2C3CN(C(C)C)CC=C3C(C#N)=C(N)C2(C#N)C#N)cc1 (stereo not given),i,-6.1%,15.8µM*,i,12.6µM*,-7.0%
Cc1oc(-c2ccccc2NC(=O)c2ccccc2)nc1CNC(=O)c1c(-c2ccccc2)noc1C,.,.,0.0%[9.04 µM],.,-11.8%,.
Cc1ccc(-c2nc3ccccc3n2C(C(=O)NC(C)(C)C)C2CC2)cc1 (stereo not given),i,23.2%,20.6µM*,?,?,15.7%
CCOC(=O)c1c(C)[nH]c(C(=O)OCC(=O)NC(C)(C)C)c1C,i,-4.5%,?,?,18.4µM*,-21.6%
CCN(C(=O)C(C)OC(=O)CCCNC(=O)c1ccc(Cl)cc1)c1ccccc1 (stereo not given),i,0.0%,?,?,20.6µM*,0.7%
CSc1ccc(C2c3c(-c4ccccc4O)n[nH]c3C(=O)N2Cc2ccncc2)cc1 (stereo not given),13µM*,.,23.1µM*,i,18.4µM*,.
COc1ccc(-c2nn(CCC#N)cc2C=C(C#N)C#N)cc1,i,-1.1%,-21.4%,i,-8.9%,-9.2%
CCc1ccccc1NC(=O)CNC(=O)CNC(=O)c1cccs1,i,2.3%,3.4%,i,-29.9%,2.1%
COc1ccc(S(=O)(=O)N2CCOCC2)cc1NC(=O)c1c(-c2ccccc2)noc1C,i,-1.9%,2.9%,i,-21.7%,-0.5%
COc1ccccc1-c1nnc(SCC(=O)NC2CCCCC2)n1C,i,16.6%,5.6%,i,-11.2%,16.8%
CC(C)Cc1ccc(S(=O)(=O)Nc2ccc3[nH]c(=O)[nH]c3c2)cc1,i,-2.7%,16.4µM*!,?,25.9µM*,-0.3%
C=CCn1cc(C(=O)N2CCN(c3ccccc3)CC2)c(=O)c2cc(S(=O)(=O)N3CCCC3)ccc21,i,1.1%,?,?,2.9%,0.8%
CC(=O)Oc1cc(C)cc2oc(=O)cc(-c3ccccc3)c12,i,-26.1%,-7.1%,i,?,?
CN1C[C@@H]2C(c3ccccc3)C3(c4ccc(C#N)cc4)CC2(C3)[C@H]1c1ccccc1 (stereo not given in full),i,-7.5%,?,i,?,0.1%
CC1(C)Nc2cccc3cccc(c23)N1,i,-2.9%,?,i,16.4µM*,1.1%
Cc1ccc(CSC2=NC(C)(C)Nc3ccccc32)c(C)c1,i,.,-27.8%,i,?,.
Cc1ccc(-n2nc3cc(C)c(N)cc3n2)cc1,i,-0.2%,7.6%,i,4.8%,0.4%
